“And” between values parts separate entries of the source, which are not always exact repeats. Equal values may be shown once. Among all 5,500 compounds or so, about 2,000 (36%) were called active. Another 18% or so got no clear call; they are omitted. Rule as the data show it: active = normalized growth mostly below about 0.91 (no sharp cut-off); inconclusive = no clear call, values can overlap the other calls; inactive = mostly above about 0.92. Some of the results follow.
Test: chemical genetic growth profiling, strain panel (AID 1159580);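 also: tested at 20 µM; growth read once vehicle control cultures reached saturation at 30 °C; 1 = growth at the plate median or of vehicle wells; lower values mean less growth of the strain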
Conditions: S. cerevisiae deletion strains, growth OD

Measured: normalized growth

CN1CCCN=C1COC(=O)C(O)(c1ccccc1)C1CCCCC1 (stereo unspecified)
inactive: locus YAL013W, strain DEP1, hits give low values 1.01 | locus YAL021C, strain ccr4, hits give low values 1 | locus YAL026C, strain drs2, hits give low values 0.993 | locus YAL030W, strain snc1, hits give low values 0.996 | locus YBL061C, strain skt5, hits give low values 0.987 | locus YBR009C, strain hhf1, hits give low values 0.994 | locus YBR021W, strain FUR4, hits give low values 1.03 | locus YBR023C, strain chs3, hits give low values 0.987 | locus YBR171W, strain sec66, hits give low values 0.993 | locus YBR229C, strain ROT2, hits give low values 1.01 | locus YBR231C, strain swc5, hits give low values 1 | locus YBR279W, strain paf1, hits give low values 0.993 | locus YCL011C, strain gbp2, hits give low values 1 | locus YCL016C, strain dcc1, hits give low values 0.991 | locus YCL029C, strain bik1, hits give low values 0.99 | locus YCL061C, strain MRC1, hits give low values 0.994 | locus YCL069W, strain vba3, hits give low values 0.997 | locus YCR088W, strain abp1, hits give low values 0.997 | locus YDL005C, strain med2, hits give low values 0.98 | locus YDL035C, strain GPR1, hits give low values 1 | locus YDL040C, strain nat1, hits give low values 0.998 | locus YDL074C, strain BRE1, hits give low values 1.01 | locus YDL101C, strain DUN1, hits give low values 1.01 | locus YDL134C, strain PPH21, hits give low values 1.02 | locus YDL185W, strain tfp1, hits give low values 1 | locus YDL192W, strain arf1, hits give low values 0.999 | locus YDR001C, strain nth1, hits give low values 0.995 | locus YDR069C, strain doa4, hits give low values 0.99 | locus YDR101C, strain arx1, hits give low values 0.968 | locus YDR137W, strain rgp1, hits give low values 0.99 | locus YDR150W, strain NUM1, hits give low values 1.01 | locus YDR159W, strain sac3, hits give low values 1 | locus YDR162C, strain NBP2, hits give low values 1 | locus YDR195W, strain ref2 0.993 | locus YDR297W, strain sur2, hits give low values 1 | locus YDR318W, strain mcm21, hits give low values 0.983 | locus YDR334W, strain swr1, hits give low values 0.989 | locus YDR335W, strain msn5, hits give low values 0.997 | locus YDR388W, hits give low values 0.989 | locus YDR392W, strain spt3, hits give low values 1 | locus YDR502C, strain sam2, hits give low values 0.994 | locus YEL003W, strain gim4, hits give low values 0.997 | locus YEL037C, strain rad23, hits give low values 0.991 | locus YEL061C, strain CIN8 (second series), hits give low values 0.999 | locus YEL061C, strain CIN8, hits give low values 1.01 | locus YER015W, strain faa2, hits give low values 0.978 | locus YER016W, strain bim1, hits give low values 0.994 | locus YER110C, hits give low values 0.991 | locus YER111C, strain swi4, hits give low values 0.995 | locus YER155C, strain BEM2 (second series), hits give low values 1.01 | locus YER155C, strain BEM2, hits give low values 1.03 | locus YER167W, strain BCK2, hits give low values 1.01 | locus YFR010W, strain ubp6, hits give low values 1.01 | locus YGL078C, strain dbp3, hits give low values 0.987 | locus YGL086W, strain mad1, hits give low values 0.992 | locus YGL167C, strain pmr1, hits give low values 0.987 | locus YGL173C, strain kem1, hits give low values 0.987 | locus YGL227W, strain vid30, hits give low values 0.993 | locus YGL240W, strain doc1, hits give low values 1 | locus YGL248W, strain PDE1, hits give low values 1.01 | locus YGL253W, strain hxk2, hits give low values 0.998 | locus YGR078C, strain PAC10, hits give low values 0.991 | locus YGR135W, strain pre9, hits give low values 0.978 | locus YGR229C, strain SMI1, hits give low values 0.99 | locus YGR252W, strain gcn5, hits give low values 1.05 | locus YHR013C, strain ard1, hits give low values 0.981 | locus YHR027C, strain rpn1, hits give low values 0.991 | locus YHR030C, strain SLT2, hits give low values 1.01 and 0.997 | locus YHR079C, strain IRE1 (second series), hits give low values 0.988 | locus YHR079C, strain IRE1, hits give low values 1.01 | locus YHR094C, strain hxt1, hits give low values 0.985 | locus YHR129C, strain ARP1, hits give low values 1.02 | locus YHR142W, strain chs7, hits give low values 0.998 | locus YHR200W, strain rpn10, hits give low values 0.993 | locus YIL066C, strain RNR3, hits give low values 1 | locus YIL073C, strain SPO22, hits give low values 0.999 | locus YIL125W, strain kgd1, hits give low values 0.998 | locus YIR030C, strain dcg1, hits give low values 0.985 | locus YJL092W, strain hpr5, hits give low values 0.997 | locus YJL095W, strain BCK1 (second series), hits give low values 0.998 | locus YJL095W, strain BCK1, hits give low values 1 and 1.01 | locus YJL115W, strain asf1, hits give low values 0.986 | locus YJL129C, strain trk1, hits give low values 1.02 | locus YJL134W, strain LCB3, hits give low values 1.01 | locus YJL154C, strain vps35, hits give low values 0.996 | locus YJL166W, strain qcr8, hits give low values 0.99 | locus YJL168C, strain set2, hits give low values 0.992 | locus YJL187C, strain SWE1 (second series), hits give low values 1.01 | locus YJL187C, strain SWE1, hits give low values 0.999 | locus YJR043C, strain POL32, hits give low values 1 | locus YJR066W, strain TOR1, hits give low values 0.952
